Laboratory results from PubChem BioAssay (Tox21).
Results filed as inconclusive are left out. Active and inactive are the calls of the source. Unless noted, calls follow the shape of the dose curve; as a rule, active = well fitted curve in the direction sought with a large enough effect in the repeat runs; inconclusive = weak or mixed curves; inactive = no such curve, though single readings can be large; an effect the other way counts as inactive or inconclusive.

Columns and labels:
[1] = biological target: Thyrotropin receptor (Homo sapiens) (UniProt P16473); test: qHTS assay to identify small molecule agonists of the thyroid stimulating hormone receptor (TSHR) signaling pathway (AID 1224843; calls by dose curve; also: nearly all actives have a fitted effect of over 45% in size)
Outline: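 HEK293/TSHR, 800 cells/well; cpd 30 min RT; add cAMP-d2 + anti-cAMP-cryptate, 1 h RT; fluorescence read on plate reader. 15-pt titration, n=3.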

[2] = qHTS assay to identify small molecule agonists of H2AX (AID 1224845; active = well fitted activation curve with a large enough effect in the signal ratio in the repeat runs, not every such curve was filed as active; the % refers to the signal ratio)
Outline: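 Wild-type CHO-K1 cells, plated overnight, exposed 3hr at 37C to 15 concentrations (0.76% DMSO final). Lysed, then HTRF anti-pH2AX (S139) cryptate and anti-H2AX-d2 antibodies, 24 hr room temperature; 665/620 nm emission read.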

[3] = qHTS assay to identify small molecule agonists of the hypoxia (HIF-1) signaling pathway (AID 1224846; active = well fitted activation curve with a large enough effect in the signal ratio in the repeat runs, not every such curve was filed as active; the % refers to the signal ratio)
Outline: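 Agonist mode reporter screen. ME-180 cells stably expressing bla under HRE control received test compounds in DMSO for 17 hrs (37C, 5% CO2), and beta-lactamase activity was then detected with the CCF4-AM FRET substrate.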

[4] = qHTS RealTime-Glo MT Cell Viability Assay in HEK293 cells - 32 hour (AID 1224868); also: nearly all actives have a fitted effect of over 50% in size; also: potency is read from the fitted curve at half-maximal effect
Outline: (§1)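 HEK293 cells were seeded at 600 cells/well together with NanoLuc luciferase and cell-permeant prosubstrate, preincubated 5 h at 37 C/5% CO2, then given compound in DMSO by pintool. Luminescence from viable-cell prosubstrate reduction was read repeatedly over 40 h.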

[5] = A CellTox Green Cytotoxicity Assay to monitor cytotoxicity in HEK293 cells - 0 hour (AID 1224869); also: nearly all actives have a fitted effect of over 50% in size; also: potency is read from the fitted curve at half-maximal effect
Outline: (§2)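 Dead-cell fluorescence measured kinetically: asymmetric cyanine dye, HEK293, 600 cells/well, 5 h settle, 23 nL cpd/DMSO, 37 C, reads 0–40 h every 8 h.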

[6] = qHTS RealTime-Glo MT Cell Viability Assay in HepG2 cells - 40 hour (AID 1224870); also: nearly all actives have a fitted effect of over 50% in size
Outline: (§3)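 HepG2 cells (600/well) mixed with RealTime-Glo MT reagent, settled 5 h at 37 C/5% CO2 before compound addition. Nonlytic NanoLuc luminescence from viable-cell prosubstrate reduction read repeatedly during 40 h treatment at 37 C.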

[7] = A CellTox Green Cytotoxicity Assay to monitor cytotoxicity in HEK293 cells - 40 hour (AID 1224871); also: nearly all actives have a fitted effect of over 45% in size; also: potency is read from the fitted curve at half-maximal effect
Outline: as §2

[8] = qHTS RealTime-Glo MT Cell Viability Assay in HEK293 cells - 16 hour (AID 1224872); also: nearly all actives have a fitted effect of over 50% in size; also: potency is read from the fitted curve at half-maximal effect
Outline: as §1

[9] = qHTS RealTime-Glo MT Cell Viability Assay in HEK293 cells - 40 hour (AID 1224874); details: RealTime-Glo luminescence; max response: hits give low values; also: nearly all actives have a fitted effect of over 50% in size; also: potency is read from the fitted curve at half-maximal effect
Outline: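 600 HEK293 cells per well, dispensed already mixed with RealTime-Glo MT reagents. Compound dosing came 5 h later. The same wells were read for luminescence at 0, 8, 16, 24, 32 and 40 h of exposure at 37 C.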

[10] = A CellTox Green Cytotoxicity Assay to monitor cytotoxicity in HEK293 cells - 24 hour (AID 1224875); also: nearly all actives have a fitted effect of over 45% in size; also: potency is read from the fitted curve at half-maximal effect
Outline: as §2

[11] = A CellTox Green Cytotoxicity Assay to monitor cytotoxicity in HepG2 cells - 16 hour (AID 1224876); also: nearly all actives have a fitted effect of over 45% in size; also: potency is read from the fitted curve at half-maximal effect
Outline: (§4)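 First, HepG2 cells (600/well) mixed with reagent were plated; second, after 5 h at 37 C they received compounds via pintool; third, fluorescence was measured at 0 h through 40 h at 8 h intervals.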

[12] = qHTS RealTime-Glo MT Cell Viability Assay in HepG2 cells - 32 hour (AID 1224877); also: nearly all actives have a fitted effect of over 55% in size
Outline: (§5)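 HepG2 cells were seeded at 600 cells/well together with NanoLuc luciferase and a cell-permeant prosubstrate, preincubated 5 h at 37 C/5% CO2, then pin-dosed with compounds in DMSO. Nonlytic luminescence from viable cells was read at each time point.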

[13] = A CellTox Green Cytotoxicity Assay to monitor cytotoxicity in HepG2 cells - 24 hour (AID 1224878); also: nearly all actives have a fitted effect of over 45% in size; also: potency is read from the fitted curve at half-maximal effect
Outline: as §4

[14] = A CellTox Green Cytotoxicity Assay to monitor cytotoxicity in HepG2 cells - 40 hour (AID 1224879); also: nearly all actives have a fitted effect of over 40% in size; also: potency is read from the fitted curve at half-maximal effect
Outline: as §4

[15] = qHTS assay to identify small molecule agonists of H2AX - cell viability counter screen (AID 1224847; calls by dose curve; also: nearly all actives have a fitted effect of over 30% in size; also: potency is read from the fitted curve at half-maximal effect)
Outline: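 Counter-screen for viability: CellTiter-Glo ATP luminescence read after 3 h compound treatment (15-point titration, 0.76% DMSO final) of CHO-K1 cells at 37C, with 30 min room-temperature reagent incubation.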

[16] = qHTS assay to identify small molecule agonists of the estrogen related receptor (ERR) signaling pathway from Tox21 library (AID 1224849; calls by dose curve; also: nearly all actives have a fitted effect of over 15% in size); details: ERR reporter cell line, ONE-Glo luciferase, 18 h; at 92.4 µM (top of the series) unless noted
Outline: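 Quantitative HTS in agonist format: NTP ERR cell line, compounds transferred in DMSO after 6 h plating, 18 h incubation at 37 C, ONE-Glo luminescence endpoint.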

[17] = qHTS RealTime-Glo MT Cell Viability Assay in HepG2 cells - 24 hour (AID 1224867); also: nearly all actives have a fitted effect of over 50% in size
Outline: as §5

[18] = qHTS RealTime-Glo MT Cell Viability Assay in HepG2 cells - 8 hour (AID 1224873); also: nearly all actives have a fitted effect of over 55% in size
Outline: as §3

[19] = qHTS assay to identify small molecule agonists of the hypoxia (HIF-1) signaling pathway - cell viability counter screen (AID 1224844; calls by dose curve; also: nearly all actives have a fitted effect of over 50% in size)
Outline: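 Viability counter screen: HRE-bla ME-180 cells plated 5 hrs before compound addition, treated 17 hrs at 37C and 5% CO2, then CellTiter-Glo added after the FRET reporter read; luminescence after 30 min.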

[20] = qHTS assay to identify small molecule antagonists of the estrogen related receptor (ERR) signaling pathway from Tox21 library (AID 1224848); also: nearly all actives have a fitted effect of over 50% in size; also: potency is read from the fitted curve at half-maximal effect
Outline: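 Compounds dissolved in DMSO are pin-transferred onto ERR reporter cells (2,000 per well) that have settled for 6 h at 37 C. Plates then incubate 18 h at 37 C before ONE-Glo luciferase reagent and a luminescence read 30 min later.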
% is scaled to controls: 0 for no effect and ±100 for the full control effect.

Chain of Thyrotropin receptor (Homo sapiens) (P16473 whole entry, looked up): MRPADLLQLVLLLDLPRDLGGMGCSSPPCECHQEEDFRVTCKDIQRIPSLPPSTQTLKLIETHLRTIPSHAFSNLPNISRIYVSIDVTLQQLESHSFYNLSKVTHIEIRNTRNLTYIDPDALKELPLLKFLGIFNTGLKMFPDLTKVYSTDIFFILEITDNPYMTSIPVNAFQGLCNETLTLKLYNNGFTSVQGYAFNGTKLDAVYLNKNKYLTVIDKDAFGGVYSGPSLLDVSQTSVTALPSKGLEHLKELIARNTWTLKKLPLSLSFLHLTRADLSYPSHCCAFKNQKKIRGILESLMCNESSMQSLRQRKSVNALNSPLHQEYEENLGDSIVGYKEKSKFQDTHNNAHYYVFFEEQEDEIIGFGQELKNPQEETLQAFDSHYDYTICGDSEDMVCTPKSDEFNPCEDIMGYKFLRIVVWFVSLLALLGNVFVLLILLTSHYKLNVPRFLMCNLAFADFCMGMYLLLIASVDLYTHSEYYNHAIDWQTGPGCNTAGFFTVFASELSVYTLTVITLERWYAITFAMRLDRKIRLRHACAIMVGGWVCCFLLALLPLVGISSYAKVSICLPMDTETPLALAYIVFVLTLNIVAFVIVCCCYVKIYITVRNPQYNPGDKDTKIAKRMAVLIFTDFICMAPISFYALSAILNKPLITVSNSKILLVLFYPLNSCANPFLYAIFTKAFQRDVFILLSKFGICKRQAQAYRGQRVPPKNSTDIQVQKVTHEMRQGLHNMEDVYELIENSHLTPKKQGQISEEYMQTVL

CCOc1cc(N)c(Cl)cc1C(=O)NCC1CN(Cc2ccc(F)cc2)CCO1 (centres undefined)
inactive: Potency [1] | Potency [2] | outcome [3] | Potency [5] | Potency [6] | Potency [7] | Potency [10] | Potency [11] | Potency [12] | Potency [13] | Potency [14]
active: Potency [4] 16.9 µM | Potency [8] 16.9 µM | Potency [9] 16.9 µM

O=C(CS)OCCOC(=O)CS
inactive: Potency [1] | Potency [2] | outcome [3] | Potency [15] | activity change, positive = activation [16] -27.9% | Potency [17] | Potency [4] | Potency [5] | Potency [6] | Potency [7] | Potency [8] | Potency [18] | Potency [10] | Potency [11] | Potency [12] | Potency [13] | Potency [14]

COC(=O)CC(=O)C(C)(C)C
inactive: Potency [1] | Potency [2] | Potency [15] | Potency [17] | Potency [4] | Potency [5] | Potency [6] | Potency [8] | Potency [18] | Potency [10] | Potency [11] | Potency [12] | Potency [13] | Potency [14]

CC(C)=CC=O
inactive: Potency [19] | Potency [2] | outcome [3] | Potency [15] | Potency [17] | Potency [4] | Potency [5] | Potency [6] | Potency [7] | Potency [8] | Potency [18] | max response [9] 12.5% | Potency [10] | Potency [11] | Potency [12] | Potency [13] | Potency [14]

CCc1c2c(nc3ccc(OC(=O)N4CCC(N5CCCCC5)CC4)cc13)-c1cc3c(c(=O)n1C2)COC(=O)[C@]3(O)CC
inactive: Potency [1] | outcome [3] | Potency [15] | Potency [17] | Potency [5] | Potency [6] | Potency [7] | Potency [18] | Potency [10] | Potency [11] | Potency [12] | Potency [13]
active: Potency [9] 2.39 µM

c1cnc2c(n1)CCCC2
active: Potency [5] 43.6 µM | Potency [7] 43.6 µM | Potency [10] 43.6 µM | Potency [11] 38.9 µM | Potency [13] 38.9 µM | Potency [14] 38.9 µM
inactive: Potency [19] | Potency [2] | outcome [3] | Potency [15] | Potency [20] | activity change, positive = activation [16] 3.42% | Potency [17] | Potency [4] | Potency [6] | Potency [8] | Potency [18] | max response [9] 1.7% | Potency [12]

COc1cc2c(cc1OC)-c1cc(=Nc3c(C)cc(C)cc3C)n(C)c(=O)n1CC2
active: Potency [20] 13.3 µM | Potency [14] 21.3 µM
inactive: Potency [19] | Potency [2] | outcome [3] | Potency [15] | activity change, positive = activation [16] -48.8% [at 42.5 µM] | Potency [17] | Potency [5] | Potency [6] | Potency [7] | Potency [8] | Potency [18] | Potency [10] | Potency [11] | Potency [12] | Potency [13]

CCCCC(=O)O[C@]1(C(=O)CO)CC[C@H]2[C@@H]3CCC4=CC(=O)CC[C@]4(C)[C@H]3[C@@H](O)C[C@@]21C
inactive: Potency [19] | Potency [2] | outcome [3] | Potency [15] | activity change, positive = activation [16] -22.8% [at 42.5 µM] | Potency [17] | Potency [4] | Potency [5] | Potency [6] | Potency [7] | Potency [8] | Potency [18] | Potency [10] | Potency [11] | Potency [12] | Potency [13] | Potency [14]

CCCc1c(OCCCOc2ccc(OCC(=O)O)cc2)ccc(C(C)=O)c1O
inactive: Potency [1] | Potency [20] | activity change, positive = activation [16] -8.13% | Potency [17] | Potency [4] | Potency [6] | Potency [7] | Potency [8] | Potency [18] | max response [9] -7.6% | Potency [10] | Potency [11] | Potency [12] | Potency [13]
active: Potency [15] 101 µM

CSc1ccc(Oc2ccc(S(N)(=O)=O)cc2CN(C)C)cc1C
active: Potency [20] 5.45 µM | Potency [4] 43.6 µM | Potency [9] 38.9 µM
inactive: Potency [19] | Potency [2] | outcome [3] | activity change, positive = activation [16] -34.7% | Potency [6] | Potency [7] | Potency [18] | Potency [10] | Potency [12]

CCn1nc(C)c2c1C(=O)NCC(c1ccc(O)cc1)=N2
inactive: Potency [19] | Potency [2] | outcome [3] | Potency [17] | Potency [4] | Potency [5] | Potency [6] | Potency [8] | Potency [18] | max response [9] 0.626% | Potency [10] | Potency [11] | Potency [12] | Potency [13] | Potency [14]

CCNC(=O)N1CCN(CCCC(c2ccc(F)cc2)c2ccc(F)cc2)CC1
active: Potency [20] 7.5 µM | Potency [4] 16.9 µM | Potency [8] 16.9 µM | Potency [9] 16.9 µM | Potency [14] 21.3 µM
inactive: Potency [19] | Potency [2] | Potency [15] | activity change, positive = activation [16] -50.1% [at 42.5 µM] | Potency [17] | Potency [5] | Potency [6] | Potency [10] | Potency [11] | Potency [12]

C=CC(=O)NCOCC(C)C
inactive: Potency [19] | Potency [2] | Potency [15] | Potency [17] | Potency [4] | Potency [5] | Potency [6] | Potency [7] | Potency [8] | Potency [18] | max response [9] -14% | Potency [10] | Potency [11] | Potency [12] | Potency [13] | Potency [14]

CCC1(C)CC(=O)NC1=O (centres undefined)
inactive: Potency [19] | Potency [2] | Potency [15] | Potency [17] | Potency [4] | Potency [5] | Potency [6] | Potency [8] | Potency [18] | max response [9] 1.67% | Potency [10] | Potency [11] | Potency [12] | Potency [13] | Potency [14]

CCC(C)(C)C1CCC(O)CC1 (centres undefined)
inactive: Potency [19] | Potency [2] | outcome [3] | Potency [17] | Potency [4] | Potency [5] | Potency [6] | Potency [7] | Potency [8] | Potency [18] | max response [9] 3.32% | Potency [10] | Potency [12]
